# Data published in PubChem BioAssay (NCATS).
# Results filed as inconclusive are left out. Activity calls are given as the source filed them. The call rests on the fitted dose curve; in most records, active means well fitted curve in the direction sought with a large enough effect; inconclusive means small, poorly fitted or top-dose-only effect, or another doubt; inactive means no such curve, though single readings can be large; an effect the other way counts as inactive or inconclusive.
# Assays:
# [1] = qHTS of pediatric cancer cell lines to identify multiple opportunities for drug repurposing: Primary screen for DAOY cells (AID 1347090); conditions: DAOY medulloblastoma viability, CellTiter-Glo luminescence, 48 h; series mostly up to 46 µM; further: nearly all actives have a fitted effect of over 55% in size; further: potency means the concentration at half of the fitted maximal effect
# In short: (§1)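 Cell viability, CellTiter-Glo luminescence; 500-1,000 cells/well, 8- or 11-point titration, 48 h compound exposure at 37 degrees C, 5% CO2. Controls: DMSO neutral, bortezomib 2.3 µM final as positive.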
# [2] = qHTS of pediatric cancer cell lines to identify multiple opportunities for drug repurposing: Primary screen for A673 cells (AID 1347092); conditions: A673 Ewing sarcoma viability, CellTiter-Glo ATP luminescence, 48 h; series mostly up to 46 µM; further: nearly all actives have a fitted effect of over 45% in size; further: potency means the concentration at half of the fitted maximal effect
# In short: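 48 h compound exposure, A673, 500-1,000 cells/well, 37 degrees C/5% CO2. MIPE: 11-point, 0.78 nM-46 µM; NPC: 8-point, 0.59 nM-46 µM (final). Readout CellTiter-Glo luminescence after 15 min RT.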
# [3] = qHTS of pediatric cancer cell lines to identify multiple opportunities for drug repurposing: Primary screen for SK-N-MC cells (AID 1347093); conditions: SK-N-MC viability, CellTiter-Glo luminescence, 48 h; series mostly up to 46 µM; further: potency means the concentration at half of the fitted maximal effect
# In short: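 Metabolically active cells were quantified by ATP-dependent luminescence (CellTiter-Glo, 15 min at room temperature) following 48 h treatment. Cells had been plated at 500-1,000 per well and settled for 5 h beforehand.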
# [4] = qHTS of pediatric cancer cell lines to identify multiple opportunities for drug repurposing: Primary screen for Saos-2 cells (AID 1347097); conditions: Saos-2 viability, CellTiter-Glo ATP luminescence, 48 h; series mostly up to 46 µM; further: potency means the concentration at half of the fitted maximal effect; nearly all actives have a fitted effect of over 40% in size
# In short: (§2)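 Readout: CellTiter-Glo luminescence, 48 h treatment. Controls DMSO (neutral) and bortezomib 2.3 µM final (positive). Potency and efficacy taken from primary-screen concentration-response curves.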
# [5] = qHTS of pediatric cancer cell lines to identify multiple opportunities for drug repurposing: Primary screen for NB1643 cells (AID 1347099); conditions: NB1643 neuroblastoma viability, CellTiter-Glo luminescence, 48 h; series mostly up to 46 µM; further: nearly all actives have a fitted effect of over 50% in size; further: potency means the concentration at half of the fitted maximal effect
# In short: as §2
# [6] = qHTS of pediatric cancer cell lines to identify multiple opportunities for drug repurposing: Primary screen for LAN-5 cells (AID 1347100); conditions: LAN-5 neuroblastoma viability, CellTiter-Glo luminescence, 48 h; series mostly up to 46 µM; further: potency means the concentration at half of the fitted maximal effect
# In short: (§3)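 Cells (500-1,000/well) rested 5 h, then received compounds for 48 h; metabolically active cells were measured by CellTiter-Glo luminescence. Final concentrations spanned up to 46 µM (MIPE, 11-point) or 0.59 nM-46 µM (NPC, 8-point) in primary screens, 11-point in follow-ups.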
# [7] = qHTS of pediatric cancer cell lines to identify multiple opportunities for drug repurposing: Primary screen for BT-12 cells (AID 1347101); conditions: BT-12 viability, CellTiter-Glo luminescence, 48 h; series mostly up to 57.3 µM; further: nearly all actives have a fitted effect of over 25% in size; further: potency means the concentration at half of the fitted maximal effect
# In short: as §3
# [8] = qHTS of pediatric cancer cell lines to identify multiple opportunities for drug repurposing: Primary screen for RD cells (AID 1347104); conditions: RD rhabdomyosarcoma viability, CellTiter-Glo luminescence, 48 h; series mostly up to 46 µM; further: nearly all actives have a fitted effect of over 55% in size; further: potency means the concentration at half of the fitted maximal effect
# In short: as §2
# [9] = qHTS of pediatric cancer cell lines to identify multiple opportunities for drug repurposing: Primary screen for U-2 OS cells (AID 1347096); conditions: U-2 OS viability, CellTiter-Glo luminescence, 48 h; series mostly up to 46 µM; further: nearly all actives have a fitted effect of over 50% in size
# In short: as §3
# [10] = qHTS of pediatric cancer cell lines to identify multiple opportunities for drug repurposing: Primary screen for OHS-50 cells (AID 1347103); conditions: OHS-50 osteosarcoma viability, CellTiter-Glo luminescence, 48 h; series mostly up to 57.3 µM; further: potency means the concentration at half of the fitted maximal effect; nearly all actives have a fitted effect of over 40% in size
# In short: as §3
# [11] = qHTS of pediatric cancer cell lines to identify multiple opportunities for drug repurposing: Primary screen for SJ-GBM2 cells (AID 1347091); conditions: SJ-GBM2 viability, CellTiter-Glo luminescence, 48 h; series mostly up to 46 µM; further: potency means the concentration at half of the fitted maximal effect
# In short: as §1
# [12] = qHTS of pediatric cancer cell lines to identify multiple opportunities for drug repurposing: Primary screen for BT-37 cells (AID 1347094); conditions: BT-37 viability, CellTiter-Glo luminescence, 48 h; series mostly up to 57.3 µM; further: potency means the concentration at half of the fitted maximal effect
# In short: as §2
# [13] = qHTS of pediatric cancer cell lines to identify multiple opportunities for drug repurposing: Primary screen for NB-EBc1 cells (AID 1347095); conditions: NB-EBc1 neuroblastoma viability, CellTiter-Glo luminescence, 48 h; series mostly up to 46 µM; further: potency means the concentration at half of the fitted maximal effect
# In short: as §2
# [14] = qHTS of pediatric cancer cell lines to identify multiple opportunities for drug repurposing: Primary screen for Rh18 cells (AID 1347102); conditions: Rh18 rhabdomyosarcoma viability, CellTiter-Glo luminescence, 48 h; series mostly up to 46 µM; further: nearly all actives have a fitted effect of over 65% in size; further: potency means the concentration at half of the fitted maximal effect
# In short: as §3
# [15] = qHTS of pediatric cancer cell lines to identify multiple opportunities for drug repurposing: Primary screen for TC32 cells (AID 1347089); conditions: TC32 Ewing sarcoma viability, CellTiter-Glo luminescence, 48 h; series mostly up to 45.8 µM; further: nearly all actives have a fitted effect of over 60% in size
# In short: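 In the primary qHTS, MIPE compounds were tested at 11 concentrations (0.78 nM to 46 µM) and NPC compounds at 8 (0.59 nM to 46 µM) on TC32 cells for 48 h. CellTiter-Glo luminescence gave viability.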
# [16] = qHTS of pediatric cancer cell lines to identify multiple opportunities for drug repurposing: Primary screen for SK-N-SH cells (AID 1347098); conditions: SK-N-SH viability, CellTiter-Glo luminescence, 48 h; series mostly up to 57 µM; further: nearly all actives have a fitted effect of over 65% in size; further: potency means the concentration at half of the fitted maximal effect
# In short: as §3
structure (smiles),measurement,setting,value
O=c1c(-c2ccccc2)c1-c1ccccc1,Potency,[1],21.1 µM (active)
same,Potency,[2],8.41 µM (active)
same,Potency,[3],6.68 µM (active)
same,Potency,[4],11.9 µM (active)
same,Potency,[5],8.41 µM (active)
same,Potency,[6],18.8 µM (active)
same,Potency,[7],5.5 µM (active)
same,Potency,[8],18.8 µM (active)
CN1CCCC(CC2c3ccccc3Sc3ccccc32)C1 (stereo not drawn),Potency,[1],inactive
same,Potency,[3],23.7 µM (active)
same,Potency,[9],inactive
same,Potency,[5],inactive
same,Potency,[6],23.7 µM (active)
same,Potency,[7],19.5 µM (active)
same,Potency,[10],24.6 µM (active)
Nc1ccc(C(=O)Nc2ccccc2N)cc1,Potency,[1],16.8 µM (active)
same,Potency,[11],13.3 µM (active)
same,Potency,[12],17.4 µM (active)
same,Potency,[13],3.76 µM (active)
same,Potency,[5],7.5 µM (active)
same,Potency,[6],6.68 µM (active)
same,Potency,[14],16.8 µM (active)
same,Potency,[10],6.17 µM (active)
CCCSS/C(CCO)=C(\C)N(C=O)Cc1cnc(C)nc1N,Potency,[3],15 µM (active)
same,Potency,[12],inactive
same,Potency,[13],16.8 µM (active)
same,Potency,[9],inactive
same,Potency,[7],inactive
same,Potency,[14],inactive
same,Potency,[10],21.9 µM (active)
C#C[C@]1(O)CC[C@H]2[C@@H]3CCc4cc(OC5CCCC5)ccc4[C@H]3CC[C@@]21C,Potency,[15],inactive
same,Potency,[13],inactive
same,Potency,[16],17.2 µM (active)
same,Potency,[10],19.5 µM (active)
COc1ccc(CN2CCN(C(c3ccc(F)cc3)c3ccc(F)cc3)CC2)c(OC)c1OC,Potency,[1],inactive
same,Potency,[2],21.1 µM (active)
same,Potency,[16],21.7 µM (active)
same,Potency,[5],inactive
CN(C(=O)CN(CCO)CC(=O)N(C)C(C)(C)Cc1ccccc1)C(C)(C)Cc1ccccc1,Potency,[1],inactive
same,Potency,[2],inactive
same,Potency,[9],inactive
same,Potency,[7],12.3 µM (active)
same,Potency,[10],17.4 µM (active)
same,Potency,[8],inactive
CC(=O)N/N=C/c1ccc([N+](=O)[O-])o1,Potency,[9],inactive
CCOc1ccc(Cc2nccc3cc(OCC)c(OCC)cc23)cc1OCC,Potency,[1],21.1 µM (active)
same,Potency,[11],inactive
same,Potency,[7],6.17 µM (active)
same,Potency,[10],7.77 µM (active)
Oc1ccc(Cl)c2cccnc12,Potency,[11],inactive
same,Potency,[9],inactive
same,Potency,[6],21.1 µM (active)
same,Potency,[7],5.5 µM (active)
NC(=NCCCCCCN=C(N)/N=C(\N)Nc1ccc(Cl)cc1)/N=C(\N)Nc1ccc(Cl)cc1,Potency,[1],21.1 µM (active)
same,Potency,[2],21.1 µM (active)
same,Potency,[4],26.6 µM (active)
same,Potency,[16],7.7 µM (active)
same,Potency,[7],9.78 µM (active)
same,Potency,[8],26.6 µM (active)
Oc1c(I)cc(I)c2cccnc12,Potency,[9],inactive
same,Potency,[5],inactive
same,Potency,[14],inactive
CCCCCCCCCCCCCCCC[N+](C)(C)CC,Potency,[1],13.3 µM (active)
same,Potency,[11],18.8 µM (active)
same,Potency,[2],1.06 µM (active)
same,Potency,[3],2.66 µM (active)
same,Potency,[12],13.8 µM (active)
same,Potency,[4],13.3 µM (active)
same,Potency,[16],12.2 µM (active)
same,Potency,[7],2.76 µM (active)
same,Potency,[14],0.473 µM (active)
same,Potency,[10],0.692 µM (active)
same,Potency,[8],13.3 µM (active)
CC(=O)OCC(=O)[C@@]12OC(C)(C)O[C@@H]1C[C@H]1[C@@H]3C[C@H](F)C4=CC(=O)C=C[C@]4(C)[C@@]3(F)[C@@H](O)C[C@@]12C,Potency,[15],inactive
same,Potency,[2],inactive
same,Potency,[13],inactive
same,Potency,[9],inactive
same,Potency,[16],inactive
same,Potency,[5],inactive
same,Potency,[6],inactive
same,Potency,[7],inactive
same,Potency,[14],inactive
same,Potency,[8],inactive
